Measurements reported in ChEMBL document CHEMBL3988442, “University of Dundee, Small-Polar-MMV Screening Library” (2021).
Out of some 48,000 compounds screened, about 13,000 (27%) showed an effect of 50% or more. This is one part of the list.

tested on: Wolbachia pipientis; assay: Anti-Wolbachia Cell-Based Screen; type: functional; design: scale not given: in the data most compounds retested in dose-response had high values; details: 5 µM

Compound | Percent Effect [%]
CC(C)N(C)Cc1cncc2c1CCN(CC(=O)N(C)C)C2.Cl.Cl.Cl | 105.8
CC(C)(C)n1ncc2c1NC(=O)CSC2c1ccsc1 (configuration not stated) | 129
CN(C)CCNC(=O)[C@H]1C[C@H]2CN(c3ncccn3)C[C@H]2N1C.O=C(O)C(F)(F)F.O=C(O)C(F)(F)F.O=C(O)C(F)(F)F | -2.268
CN(C)Cc1cncc2c1CCN(C1CCOCC1)C2.Cl.Cl.Cl | 89.69
Cc1nc(CC(=O)N2CCCC(N(C)Cc3ccccc3)C2)cs1 (configuration not stated) | 124
O=C(COc1ccc(Cl)cc1Cl)N1CCCSCC1CN1CCOCC1 (configuration not stated) | -6.318
Cc1cc(CN2C[C@@H]3COC[C@]3(CNC(=O)N(C)C)C2)no1.O=C(O)C(F)(F)F | -12.05
CC(C)N(C)Cc1cncc2c1CCN(C1CCOCC1)C2.Cl.Cl.Cl | 97.34
COCCN1CCCC12CCCN(c1ncccn1)C2 (configuration not stated) | -3.4
Cn1cc(CN2CC[C@]3(C[C@H](Oc4ccccn4)CO3)C2)cn1.O=C(O)C(F)(F)F.O=C(O)C(F)(F)F | 102.3
O=C(O)C(F)(F)F.c1ccc(NC[C@@H]2CCC[C@@H]3CN(Cc4cc[nH]n4)C[C@@H]32)nc1 | -6.028
Cn1nc(-c2ccccc2)cc1[C@H]1CN2CC[C@H]1C[C@@H]2CNS(C)(=O)=O | 1.19
COCC(C)NC(=O)c1cn(C(C)(C)C)c2ncccc12 (configuration not stated) | 0.2413
CCOCc1nc2c(c(N3CCN4CCCC4C3)n1)CCNCC2 (configuration not stated) | 3.786
O=C(c1ccccc1)N1CCO[C@@H]2CNC[C@@H]21 | 106.9
CCOc1ccc(C2SCC(=O)Nc3c2c(=O)[nH]n3C(C)C)cc1 (configuration not stated) | 112
CNCc1cn(C[C@H]2CC3CCN2C[C@@H]3C(=O)Nc2ccccc2)nn1 (some centres not stated) | -4.498
COCCN1C[C@H]2CC[C@@H]1CN(Cc1ccc3ccccc3n1)C2 | 26.94
CN1CCN2C(=O)N(C3CCCCC3)C[C@H]2C1 | -7.779
O=C(Cc1ccc(-n2cccn2)cc1)N1CCN2CCCCC2C1 (configuration not stated) | 0.2002
O=C(O)C(F)(F)F.O=C(O)C(F)(F)F.O=C(O)C(F)(F)F.c1ccc(CN2CCOC3(CCN(c4ncccn4)CC3)C2)nc1 | -2.349

Compound | Percent Effect [%]
O=C(NC1CCC1)[C@H]1C[C@H]2NCCO[C@@H]2C1 | -2.9
CCc1cc(CN(C)C(=O)CN2CC(c3ccccc3)CC2=O)on1 (configuration not stated) | -7.018
O=C(C1CCC1)N1CC[C@]2(O)CCN(Cc3ncccn3)C[C@@H]2C1 | 9.794
O=C(C1CCCCC1)N1CCO[C@@H]2CNC[C@@H]21 | -9.765
CN1C[C@H]2N(c3ncccn3)CCC[C@@]2(C(=O)NCC2CC2)C1.O=C(O)C(F)(F)F | 104.5
O=C1NC[C@H]2CN(C3CCOCC3)CCN12 | -8.801
COc1ccc2ncn(Cc3ncc[nH]3)c(=O)c2c1 | 121
CC(C)NC(=O)[C@H]1C[C@@H]2[C@@H](C1)OCCN2Cc1ccccn1.O=C(O)C(F)(F)F.O=C(O)C(F)(F)F | 2.364
COc1ccccc1CC(C)N(C)CCS(C)(=O)=O (configuration not stated) | -4.195
CC(C)CNC(=O)N1CCOC2(CCNCC2)C1 | -1.344
Cn1cc(CN2C[C@@H]3CCC[C@@H](OCc4cccnc4)[C@@H]3C2)cn1 | 52.17
O=C(O)C(F)(F)F.c1cnc(NC[C@@H]2CCC[C@@H]3CN(Cc4cc[nH]n4)C[C@@H]32)nc1 | -8.539
C[C@@H]1C[C@H]2CN(Cc3nccs3)C[C@H]2O1.O=C(O)C(F)(F)F | -5.34
Cc1cnc(N2CCOC3(CCCN(CC(=O)N(C)C)C3)C2)nc1.O=C(O)C(F)(F)F.O=C(O)C(F)(F)F (configuration not stated) | -7.39
CCC(O)CN1CCN(C(=O)Cc2ccc(OC)cc2OC)CC1 (configuration not stated) | 102.8
O=C(c1ccc[nH]1)N1CCCC2(CCCN2Cc2cccnc2)C1 (configuration not stated) | 22.1
Cl.Cl.c1ccc(COC[C@H]2CCC[C@@]23CNCCO3)nc1 | 88.66
Cc1cc(N(C)C)nc(C2CCCNC2)n1.Cl (configuration not stated) | 130.2
CC(Cn1ccnc1)NCc1n[nH]c2c1CCC2 (configuration not stated) | -9.016
CCS(=O)(=O)N1CCN(C)c2ncccc2C1 | 97.89
COCC(=O)NC[C@H]1C[C@@H]2CCN1C[C@@H]2CN(C)c1ccccc1 | -6.027

Compound | Percent Effect [%]
O=C(NCC1CC[C@@]2(CNCCOC2)O1)c1cccnc1 (some centres not stated) | -3.368
O=C(O)C(F)(F)F.O=C(O)C(F)(F)F.O=C(O)CN1CCC(F)(F)C2(CCN(c3ccccn3)C2)C1 (configuration not stated) | -9.228
O=C(O)C(F)(F)F.c1cnc(N2CCCC3(CCN(CC4CCC4)C3)C2)nc1 (configuration not stated) | -2.816
O=C(O)C(F)(F)F.O=C(O)C(F)(F)F.c1cncc(COC[C@@H]2CCC[C@]23CNCCO3)c1 | 101.8
O=C(O)C(F)(F)F.O=C(O)C(F)(F)F.c1cnc(N2CCN3C[C@H](Oc4cncnc4)C[C@H]3C2)nc1 | 105.8
CC(c1ccc(F)cc1)N1CCN(Cc2ccc(C#N)cc2)CC1 (configuration not stated) | 26.99
Cc1nc(C2(NCC(=O)NC(=O)Nc3ccccc3)CCCCC2)no1 | 112.9
Cc1cccc(C)c1NC(=O)CNC(C)Cc1ccsc1 (configuration not stated) | -3.648
Cc1nn(C)c2ncc(S(=O)(=O)N3CCCN4CCCC4C3)cc12 (configuration not stated) | -8.04
COc1ccc(C2SCC(=O)Nc3ccsc32)cc1 (configuration not stated) | 24.55
CN(Cc1cncnc1)[C@H]1CN(CC2CC2)[C@@H]2CCCO[C@@H]21.O=C(O)C(F)(F)F.O=C(O)C(F)(F)F | -10.71
CN(C)C(=O)CN1CCN(c2ncccn2)[C@@H]2CS(=O)(=O)C[C@@H]21 | -3.142
Cc1cc(CN2CC[C@H]3C[C@H](C(=O)N(C)C)O[C@@H]3C2)no1 | -3.331
O=C(O)C(F)(F)F.O=C(O)C(F)(F)F.O=C1CO[C@@H]2CN(CC3CCOCC3)C[C@H]2N1Cc1ccncc1 | 87.76
O=C1Nc2ccccc2CC12CCCN2Cc1ccccn1 (configuration not stated) | 100.2
OCCN1CCOC2(CCCN(c3ncccn3)C2)C1 (configuration not stated) | 10.98
FC(F)CN1CCOC(Cn2cccn2)C1 (configuration not stated) | 120.3
Fc1ccc(CN2CCO[C@H]3[C@H](Oc4ccccn4)CC[C@@H]32)cc1.O=C(O)C(F)(F)F.O=C(O)C(F)(F)F | -5.975
CN(C(=O)Cc1ccn(C)c1)C1CCCN(C2Cc3ccccc3C2)C1 (configuration not stated) | -11.39
CCc1ccc(CN2CCN(C)c3ncccc3C2)o1.O=C(O)C(F)(F)F.O=C(O)C(F)(F)F | 45.7
